Assay [1] is described as follows: E. coli DRC41 culture turbidity changes, primary screen, E. coli filamentation inducer project, strain DRC41, OD650, 48 h (AID 1152).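 Further: E. coli MC1000 strain DRC41 lacking acrAB efflux pump and sulA.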 The settings on record: E. coli DRC41 (acrAB sulA), higher = more signal, called active from +8 up or from −8 down.
A short description of assay [2]: small-molecule binders of probe aLefty1, primary screen, biochemical, small-molecule microarray, 635/667 nm fluorescence (AID 1153).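 Further: score merges spot fluorescence with signal-to-noise ratio from the scanned slide images.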 Particulars: higher = more signal.
Assay [3] in a line: PSAC antagonists in infected red cells, primary screen, cell-based, P. falciparum Indochina, OD700, 1 h (AID 1154). Particulars: P. falciparum Indochina infected RBC osmotic lysis, higher = more signal, called active from +8 up or from −8 down.
A short description of assay [4]: PSAC antagonists in infected red cells, primary screen, cell-based, P. falciparum Indochina, OD700, 2 h (AID 1155).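 Further: lysis reports solute entry through the parasite surface anion channel PSAC; channel blockers reduce lysis of infected cells.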 Particulars: P. falciparum Indochina infected erythrocytes, osmotic lysis OD700; higher = more signal, called active from +8 up or from −8 down.
Assay [5] is described as follows: osmotic lysis modulators in infected erythrocytes, primary screen, PSAC antagonist project, cell-based, P. falciparum Indochina, OD700, 3 h (AID 1156). Particulars: higher = more signal, called active from +8 up or from −8 down.
A short description of assay [6]: PSAC antagonists in infected red cells, primary screen, cell-based, P. falciparum Indochina, OD700, 18 h (AID 1157). Particulars: P. falciparum Indochina infected erythrocytes, osmotic lysis OD700, 18 h; higher = more signal, called active from +8 up or from −8 down.
Assay [7] is described as follows: modulators of S6 phosphorylation in cells, primary screen, cell-based, A549, cytoblot, luminescence, serum-stimulated (AID 1158).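 Further: serum-stimulated A549 lung adenocarcinoma cells; signal is phosphorylated S6 detected by cytoblot immunostaining with HRP secondary.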 Particulars: A549 phospho-S6 cytoblot, 5 h, higher = more signal.
Assay [8] has as its target NADPH oxidase 2 (Homo sapiens) (UniProt P04839). Briefly: NOX2-dependent H2O2 signal modulators, primary screen, NOX inhibitor project, cell-based, HEK293-NOX2, PMA-stimulated, Amplex Red fluorescence (AID 1159). Further: test concentration not given here. Particulars: 45 min, higher = more signal, called active from +8 up or from −8 down.
Assay [9] has as its target NADPH oxidase 4 (Homo sapiens) (UniProt Q9NPH5). Briefly: NOX4-dependent H2O2 signal modulators, primary screen, NOX inhibitor project, cell-based, HEK293-NOX4, tetracycline-induced, Amplex Red fluorescence (AID 1160). The settings on record: 45 min, higher = more signal, called active from +8 up or from −8 down.
In assay [10] the target is NADPH oxidase 5 (Homo sapiens) (UniProt Q96PH1). As to the kind of experiment: NOX5-dependent H2O2 signal modulators, primary screen, NOX inhibitor project, cell-based, HEK293-NOX5, Amplex Red fluorescence (AID 1161). Particulars: HEK293-NOX5, ionomycin, 45 min, higher = more signal.
Assay [11] can be described thus: A549 cell viability effects, profiling panel, calcein-AM fluorescence, 48 h, basal (AID 1162). Further: test concentration not given here. The settings on record: higher = more signal.
Assay [12] in a line: adipocyte viability effects, profiling panel, cell-based, 3T3-L1 adipocytes, calcein-AM fluorescence, 48 h, basal (AID 1163). Further: test concentration not given here. The settings on record: 3T3-L1 adipocytes viability, higher = more signal.
The nature of assay [13]: HepG2 cell viability effects, profiling panel, calcein-AM fluorescence, 48 h, basal (AID 1164). Further: test concentration not given here. The settings on record: higher = more signal.
The nature of assay [14]: MM1S cell viability effects, profiling panel, calcein-AM fluorescence, 48 h, basal (AID 1165).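 Further: viability of MM1S multiple myeloma cells under basal unstimulated conditions; test concentration not given here.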 The settings on record: higher = more signal.
Assay [15] is described as follows: basal RPMI8226 viability, no added stimulus, profiling panel, cell-based, calcein-AM fluorescence, 48 h, PK04 Diversity Set (AID 1166).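 Further: cells grown under basal conditions without added stimulus; test concentration not given here.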 Particulars: RPMI8226 myeloma viability, higher = more signal.
A short description of assay [16]: basal HepG2 mitochondrial membrane potential changes, profiling panel, cell-based, JC-1 fluorescence, 24 h, 100 nL compound (AID 1167). Further: test concentration not given here. The settings on record: higher = more signal.
The nature of assay [17]: basal 3T3-L1 adipocyte mitochondrial potential changes, profiling panel, cell-based, JC-1 fluorescence, 3T3-L1 adipocytes, 24 h, 100 nL compound (AID 1168). Further: test concentration not given here. The settings on record: JC-1 mitochondrial fluorescence, higher = more signal, called active from +8 up or from −8 down.
A short description of assay [18]: basal RPMI8226 mitochondrial membrane potential changes, profiling panel, cell-based, JC-1 fluorescence, 24 h, 100 nL compound (AID 1169). Further: test concentration not given here. The settings on record: RPMI8226 myeloma, JC-1 mitochondrial potential fluorescence, higher = more signal.
Assay [19] in a line: basal MM1S mitochondrial membrane potential changes, profiling panel, cell-based, JC-1 fluorescence, 24 h, 100 nL compound (AID 1170). Further: test concentration not given here. The settings on record: higher = more signal.
Assay [20] in a line: A549 lung cancer cell viability effects, profiling panel, resazurin fluorescence, 24 h, PK04 Diversity Set (AID 1171). Further: test concentration not given here. The settings on record: higher = more signal, called active from +8 up or from −8 down.

Data on 9 molecules can be found in PubChem BioAssay.

Each structure is given as a SMILES string. Calls of active or inactive are those of the source.

Sequence of NADPH oxidase 4 (Homo sapiens) (Q9NPH5 whole entry, looked up): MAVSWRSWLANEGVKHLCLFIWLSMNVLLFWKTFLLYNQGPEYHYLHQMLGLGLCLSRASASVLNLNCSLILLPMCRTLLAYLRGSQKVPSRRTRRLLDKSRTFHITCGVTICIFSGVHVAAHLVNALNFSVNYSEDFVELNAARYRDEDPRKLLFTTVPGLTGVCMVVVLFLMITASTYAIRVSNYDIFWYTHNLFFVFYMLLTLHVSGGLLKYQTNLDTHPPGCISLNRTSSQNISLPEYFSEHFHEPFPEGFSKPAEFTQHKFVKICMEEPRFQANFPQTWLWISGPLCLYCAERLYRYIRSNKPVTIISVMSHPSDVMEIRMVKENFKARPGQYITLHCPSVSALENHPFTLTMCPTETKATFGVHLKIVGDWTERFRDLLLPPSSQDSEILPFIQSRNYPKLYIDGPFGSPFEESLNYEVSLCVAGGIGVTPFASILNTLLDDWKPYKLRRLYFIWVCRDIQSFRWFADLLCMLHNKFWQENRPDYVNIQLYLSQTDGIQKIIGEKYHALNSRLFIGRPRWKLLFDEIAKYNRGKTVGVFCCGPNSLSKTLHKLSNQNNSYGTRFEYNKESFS
Sequence of NADPH oxidase 2 (Homo sapiens) (P04839 whole entry, looked up): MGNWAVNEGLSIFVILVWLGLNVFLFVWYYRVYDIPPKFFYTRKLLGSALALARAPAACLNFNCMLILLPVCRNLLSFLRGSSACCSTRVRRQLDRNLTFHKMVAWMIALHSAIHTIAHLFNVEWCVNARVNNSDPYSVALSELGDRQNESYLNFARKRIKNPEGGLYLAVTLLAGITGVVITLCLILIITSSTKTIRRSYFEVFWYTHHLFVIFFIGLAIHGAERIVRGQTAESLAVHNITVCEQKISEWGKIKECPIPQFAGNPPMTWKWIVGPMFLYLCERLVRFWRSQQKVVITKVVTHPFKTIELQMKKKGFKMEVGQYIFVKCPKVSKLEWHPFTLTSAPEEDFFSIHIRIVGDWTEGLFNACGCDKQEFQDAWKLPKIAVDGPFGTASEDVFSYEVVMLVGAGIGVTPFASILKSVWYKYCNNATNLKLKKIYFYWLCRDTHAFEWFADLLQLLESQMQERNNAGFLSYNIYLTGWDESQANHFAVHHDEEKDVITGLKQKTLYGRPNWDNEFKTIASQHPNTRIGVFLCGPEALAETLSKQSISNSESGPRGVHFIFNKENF
Sequence of NADPH oxidase 5 (Homo sapiens) (Q96PH1 whole entry, looked up): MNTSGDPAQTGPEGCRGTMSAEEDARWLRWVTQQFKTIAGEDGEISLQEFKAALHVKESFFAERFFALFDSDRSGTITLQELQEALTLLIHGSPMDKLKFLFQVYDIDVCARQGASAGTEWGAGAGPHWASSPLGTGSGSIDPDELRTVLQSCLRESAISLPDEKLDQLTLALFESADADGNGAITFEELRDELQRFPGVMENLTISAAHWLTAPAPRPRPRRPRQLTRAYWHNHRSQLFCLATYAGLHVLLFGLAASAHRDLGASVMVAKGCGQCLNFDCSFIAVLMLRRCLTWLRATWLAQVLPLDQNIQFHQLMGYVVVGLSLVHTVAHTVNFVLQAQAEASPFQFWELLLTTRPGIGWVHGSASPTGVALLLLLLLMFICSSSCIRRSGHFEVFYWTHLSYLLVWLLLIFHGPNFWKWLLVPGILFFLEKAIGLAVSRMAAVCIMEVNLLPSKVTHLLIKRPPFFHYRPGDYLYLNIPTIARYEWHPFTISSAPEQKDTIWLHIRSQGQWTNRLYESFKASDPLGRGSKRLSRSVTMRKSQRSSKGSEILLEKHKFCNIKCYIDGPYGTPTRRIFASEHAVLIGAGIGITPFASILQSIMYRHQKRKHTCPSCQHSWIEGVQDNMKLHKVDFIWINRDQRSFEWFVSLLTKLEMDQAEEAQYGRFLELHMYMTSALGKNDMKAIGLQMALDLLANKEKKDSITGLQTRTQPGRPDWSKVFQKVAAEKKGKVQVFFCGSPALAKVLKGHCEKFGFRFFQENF

On to `CCOC(=O)C[C@H]1[C@H](OC(=O)c2ccc(-c3ccccc3)cc2)[C@@H](NC(=O)c2ccc3ccccc3c2)c2cc(OCCCO)ccc2N1C(=O)c1ccccc1`, for which the z-score in assay [1] is -0.966 (inactive); in [3], 0.398 (inactive); in assay [4], 0.134 (inactive); in assay [5], -0.337 (inactive); in assay [6], 0.407 (inactive); in assay [7], 0.263. The z-score is -2.38 (inactive) in assay [8]; -1.62 (inactive) in [9]; -0.532 in [10]; -0.9 in assay [11]; 0.237 in [12]; -0.307 in assay [13]. Besides, the z-score in [14] is -0.438; in assay [15], -0.322; in assay [16] it was 0.762; in [17], -0.0421 (inactive); in [18], 0.483; in [19], -0.108. Also, the z-score in assay [20] was 0.231 (inactive). Also, the composite z-score in assay [2] was 0.0691.
For `COCCOC(=O)N1C(=O)[C@@]2(c3cc(C#Cc4ccc(OC)cc4)ccc31)[C@H](C(=O)N1CCCCCCC1)[C@H]1C(=O)O[C@H](c3ccccc3)[C@H](c3ccccc3)N1[C@@H]2c1ccccc1OCCO`, the z-score is 0.0696 (inactive) in [1]; 0.688 (inactive) in assay [3]; 1.36 (inactive) in assay [4]; 0.286 (inactive) in assay [5]; 1.07 (inactive) in assay [6]; -0.17 in assay [7]. In addition, the z-score was 0.0983 (inactive) in [8]; -0.0381 (inactive) in assay [9]; 0.724 in [10]; -0.198 in assay [11]; 1.05 in [12]; 0.383 in assay [13]. Moreover, the z-score is -0.197 in [14]; -0.417 in assay [15]; 0.617 in assay [16]; 3.29 (inactive) in assay [17]; -0.16 in assay [18]; -0.845 in [19]. The z-score in [20] was 0.122 (inactive). The composite z-score in [2] is 2.74.
For `C=C(/C(=C/C[C@H](OC(=O)c1ccncc1)c1ccccc1OCCO)c1cc(C(=O)OC)ccc1OC)C(C)C`, the z-score in assay [1] is -0.458 (inactive); in assay [3] it was 14.9 (active); in [4] it was 2.53 (inactive); in assay [5], 2.19 (inactive); in assay [6] it was 1.02 (inactive); in [7] it was 0.222. Besides, the z-score in assay [8] is 1.22 (inactive); in [9], -0.614 (inactive); in [10], -1.29; in assay [11], 0.0292; in assay [12], 0.322; in assay [13] it was -0.275. Also, the z-score was -1.85 in assay [14]; -0.122 in assay [15]; 0.589 in assay [16]; -0.617 (inactive) in assay [17]; -0.429 in assay [18]; 0.00378 in assay [19]. Further, the z-score in [20] was 1.47 (inactive). This molecule also returned a composite z-score in [2] of 0.428.
For `COCC(=C=CC[C@@H](O)c1ccc(OCCO)cc1)C[C@@H](O)COCc1ccccc1`, the z-score in assay [1] was 1.81 (inactive); in assay [3], 7.41 (inactive); in [4], 0.416 (inactive); in assay [5], 0.766 (inactive); in assay [6], -0.756 (inactive); in assay [7], 2.43. Also, the z-score in [8] was -1.16 (inactive); in [9], -0.479 (inactive); in assay [10] it was -2.03; in [11] it was 0.517; in assay [12], 0.657; in [13], 0.712. The z-score in [14] is 0.105; in [15], 0.0253; in assay [16], -1.77; in assay [17], 0.914 (inactive); in assay [18] it was -0.725; in assay [19], -1.03. Moreover, the z-score in assay [20] is 0.583 (inactive). Further, the composite z-score in assay [2] was 0.0299.
For the molecule `CC(C)N1CC=CC23O[C@@H]4C=CCCOC(=O)C4[C@H]2C(=O)N(CCCCCO)[C@@H]3C1=O` (stereo not given in full), the z-score in [1] is 0.952 (inactive); in [3] it was 1.42 (inactive); in assay [4] it was 0.261 (inactive); in [5], 2.21 (inactive); in [6], 0.455 (inactive); in [7] it was 1.35. Further, the z-score in [8] is 1.42 (inactive); in assay [9], 0.356 (inactive); in assay [10], 1.48; in assay [11], -0.211; in assay [12], -0.288; in [13], 1.28. Besides, the z-score in assay [14] is 1.57; in assay [15] it was 1.7; in assay [16], 0.77; in assay [17] it was 1.19 (inactive); in [18] it was 0.0326; in [19], -1.08. The z-score in [20] was 0.846 (inactive). This molecule also showed a composite z-score in [2] of -0.0186.
For the molecule `C=CC[C@@]1(C(=O)N(C)C)N=C(c2ccc(OCCCO)cc2)O[C@@H]1c1ccccc1`, the z-score in [1] was -0.463 (inactive); in [3], 24 (active); in assay [4], 5.44 (inactive); in assay [5] it was 0.549 (inactive); in assay [6] it was 1.13 (inactive); in assay [7], -0.342. The z-score was -0.315 (inactive) in [8]; 0.723 (inactive) in [9]; -0.651 in [10]; -0.511 in assay [11]; -0.681 in assay [12]; -0.815 in assay [13]. Further, the z-score is -1.01 in assay [14]; 0.127 in assay [15]; -0.644 in assay [16]; -0.895 (inactive) in assay [17]; -0.305 in assay [18]; -0.491 in assay [19]. The z-score in assay [20] is 0.79 (inactive). Moreover, the composite z-score in [2] was determined as 0.123.
On to `O=C1O[C@@H](c2ccccc2)[C@@H](c2ccccc2)N2[C@@H](c3ccc(O)cc3)[C@]3(C(=O)Nc4ccc(C#CC5=CCCCC5)cc43)[C@@H](C(=O)N3CCCCCCC3)[C@H]12`, for which the z-score in [1] is 1.3 (inactive); in [3], -0.781 (inactive); in assay [4], -1.2 (inactive); in [5], -0.993 (inactive); in [6] it was -2.4 (inactive); in assay [7], 2.98. Moreover, the z-score in [8] was 0.682 (inactive); in assay [9] it was 0.597 (inactive); in [10] it was 1.56; in assay [11] it was -0.361; in assay [12], 0.967; in assay [13], 0.606. For the same molecule, the z-score in [14] is 0.212; in assay [15], -1.72; in [16] it was 0.41; in assay [17], 0.571 (inactive); in assay [18], -0.527; in [19], 0.135. For the same molecule, in [20], the z-score was -0.77 (inactive). In assay [2], the composite z-score turned out to be 2.57.
Turning to `COc1ccccc1CN1C(=O)c2ccccc2[C@](Cc2ccccc2I)(C(=O)NCCCN(C)C)[C@@H]1c1ccc(CO)cc1`, the z-score in assay [1] is -6.9 (inactive); in assay [3], 2.8 (inactive); in [4], -0.551 (inactive); in assay [5], -5.31 (inactive); in assay [6], -0.379 (inactive); in assay [7] it was -2.54. In addition, the z-score was -10.2 (active) in [8]; -4.81 (inactive) in [9]; -4.8 in assay [10]; -4.38 in assay [11]; -0.247 in [12]; -5.12 in [13]. The z-score in assay [14] was -3.81; in assay [15], -4.39; in assay [16], -3.01; in assay [17] it was 1.29 (inactive); in [18], -1.03; in assay [19], -2.23. Further, the z-score in assay [20] was -7.15 (inactive). In addition, the composite z-score in assay [2] was -0.275.
Consider `COc1cccc(C[C@H]2C[C@@H](CO[Si](C(C)C)(C(C)C)C(C)C)N3C(=O)[C@@]4(C(C)=O)O[C@@]23[C@@H]2C(=O)N(C)C(=O)[C@@H]24)c1`, for which the z-score in assay [1] is -0.848 (inactive); in [3], 1.31 (inactive); in [4], 0.576 (inactive); in assay [5] it was -0.176 (inactive); in assay [6] it was 0.0375 (inactive); in assay [7] it was -0.669. Also, the z-score was -0.175 (inactive) in assay [8]; 0.746 (inactive) in assay [9]; 0.181 in assay [10]; -2.05 in assay [11]; 0.202 in assay [12]; -0.342 in assay [13]. The z-score is -1.9 in [14]; -1.38 in [15]; -1.64 in [16]; 1.29 (inactive) in assay [17]; -0.846 in assay [18]; -0.661 in [19]. For the same molecule, in assay [20], the z-score was 0.712 (inactive). Further, in assay [2], the composite z-score is -0.0061.
